Results filed as inconclusive are left out. Values without a mark were called inactive. Active and inactive are the calls of the source. The call rests on the fitted dose curve; in most records, active means well fitted inhibition curve with a large enough effect; inconclusive means small, poorly fitted or top-dose-only effect; inactive means flat fitted curve, though single readings scatter.
Tests used:
CRL-7250 = normal cell line; test: Cytotoxic Profiling of Annotated Libraries Using Quantitative High-Throughput Screening (AID 1296008); conditions: Five cell lines viability, CellTiter-Glo ATP luminescence, 48-72 h; max response: stronger effect = lower value; further: nearly all actives have a fitted effect of over 60% in size
How it was run: (§1)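 Cells exposed to compounds for 48 or 72 hr at 37 degrees Celsius. Viability read as ATP-coupled luminescence with CellTiter-Glo after 10 min at room temperature.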

HEK293 = test: as above; conditions: Five cell lines viability, CellTiter-Glo ATP luminescence, 48-72 h; max response: stronger effect = lower value
How it was run: as §1
On the % scale 0 is the no-effect control and ±100 the full control effect; potency means the concentration at half of the fitted maximal effect.

CC1CC(O)C2(OC1=O)OC1C(O)C3C4CCC5CC(OC6OC(CO)C(O)C(O)C6OC6OC(C)C(O)C(O)C6O)CCC5(C)C4CCC3(C)C1C2C (stereo not drawn)
max response (CRL-7250): -9.09%
outcome (HEK293): inactive

CC[C@H](C)[C@H](NC(=O)[C@H]([C@@H](C)CC)N(C)C(C)=O)C(=O)N[C@H](C(=O)N[C@@H](CC(C)C)C(=O)[C@@]1(C)CO1)[C@@H](C)O
Potency (CRL-7250): 29.1 nM (active)
Potency (HEK293): 9.2 nM (active)

COC(=O)C1(C)CCC2(C(=O)O)CCC3(C)C(=CCC4C5(C)CC(O)C(OC6OCC(O)C(O)C6O)C(C)(CO)C5CCC43C)C2C1 (stereo not drawn)
max response (CRL-7250): 3.48%
max response (HEK293): 0.887%

COc1cc(C(=O)O)ccc1OC1OC(CO)C(O)C(O)C1O (stereo not drawn)
outcome (CRL-7250): inactive
max response (HEK293): -3.87%

C[C@H](Oc1ccc(S(C)(=O)=O)cc1C(=O)N1CCN(c2ncc(C(F)(F)F)cc2F)CC1)C(F)(F)F
outcome (CRL-7250): inactive
max response (HEK293): -24.7%

CC(=O)OCC1(O)CCC2C(COC3OC(CO)C(O)C(O)C3OC(=O)/C=C/c3ccc(O)cc3)=COC(OC(=O)CC(C)C)C21 (stereo not drawn)
outcome (CRL-7250): inactive
max response (HEK293): -11%

O=C(O)c1cn(C2CC2)c2cc(N3C[C@@H]4C[C@H]3CN4)c(F)cc2c1=O
max response (CRL-7250): -3.63%
max response (HEK293): -1.22%

OCC(CO[C@@H]1O[C@H](CO)[C@@H](O)[C@H](O)[C@H]1O)c1ccc2c(c1)OCO2 (stereo partly drawn)
max response (CRL-7250): 0.071%
max response (HEK293): -1.28%

NC(=O)[C@H](O[C@@H]1O[C@H](CO)[C@@H](O)[C@H](O)[C@H]1O)c1ccccc1
outcome (CRL-7250): inactive
max response (HEK293): -3.01%

— PubChem BioAssay (NCATS)
